According to PubChem BioAssay (NCATS):
Calls of active or inactive are those of the source.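 How the source made its calls: active means compounds whose dose series gives a full or clear partial fitted curve of increased nuclear translocation; inconclusive means weak partial curve or effect only at the top dose; inactive means no dose-dependent translocation response.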

These compounds were tested against Glucocorticoid receptor (Homo sapiens) (UniProt P04150) (assay: GR-GFP Redistribution (AID 450)). Conditions: U2OS GR-GFP nuclear translocation, laser cytometry, 2 h; series mostly up to 20.6 µM.
Chain of Glucocorticoid receptor (Homo sapiens) (P04150 whole entry, looked up): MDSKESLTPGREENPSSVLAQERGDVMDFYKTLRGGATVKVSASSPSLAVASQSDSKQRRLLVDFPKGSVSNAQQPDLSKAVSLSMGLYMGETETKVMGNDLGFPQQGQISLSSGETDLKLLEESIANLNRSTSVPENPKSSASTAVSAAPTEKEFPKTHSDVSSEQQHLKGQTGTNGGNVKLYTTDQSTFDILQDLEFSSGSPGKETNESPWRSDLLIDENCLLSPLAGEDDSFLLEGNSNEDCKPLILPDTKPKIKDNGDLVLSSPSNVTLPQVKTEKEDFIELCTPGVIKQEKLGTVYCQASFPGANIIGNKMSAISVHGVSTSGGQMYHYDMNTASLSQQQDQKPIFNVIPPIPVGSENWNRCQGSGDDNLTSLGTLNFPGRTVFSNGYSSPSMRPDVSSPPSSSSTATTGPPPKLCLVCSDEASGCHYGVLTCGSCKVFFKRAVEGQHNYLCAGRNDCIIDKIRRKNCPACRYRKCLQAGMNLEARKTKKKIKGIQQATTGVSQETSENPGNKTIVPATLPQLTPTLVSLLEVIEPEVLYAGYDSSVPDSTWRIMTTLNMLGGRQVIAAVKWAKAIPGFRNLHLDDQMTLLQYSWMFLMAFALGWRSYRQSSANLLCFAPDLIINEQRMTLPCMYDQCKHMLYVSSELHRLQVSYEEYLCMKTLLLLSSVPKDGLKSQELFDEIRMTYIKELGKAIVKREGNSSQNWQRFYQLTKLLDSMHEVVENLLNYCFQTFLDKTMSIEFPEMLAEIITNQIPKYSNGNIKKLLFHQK
Potency means the concentration at half of the fitted maximal effect.

Potency, inactive:
O=C(O)CCCCCCC1C(=O)NC(=O)N1CCC(O)C1CCCCC1 (stereo not given) > 20.6 µM
CN1CCN(c2nc3c(c(=O)n(C)c(=O)n3C)n2Cc2cccc3ccccc23)CC1 > 20.6 µM
Cc1cc(Cn2ccnc2)c(C)cc1Cn1ccnc1 > 20.6 µM
Cc1ccc(S(=O)(=O)/C(C#N)=C/c2c(N3CCN(C)CC3)nc3c(C)cccn3c2=O)cc1 > 20.6 µM
CN(CCOC(=O)c1cccc(Br)c1)C(C)(C)C > 20.6 µM
CCC(=O)Oc1ccc(C(CC)C(CC)c2ccc(OC(=O)CC)cc2)cc1 (stereo not given) > 20.6 µM
CC(C)OC(=O)C(C#N)c1nc2ccccc2nc1N1CCN(Cc2ccc3c(c2)OCO3)CC1 (stereo not given) > 20.6 µM
CCCc1cc(Nc2c(C)n(C)n(-c3ccccc3)c2=O)n2c(nc3ccccc32)c1C#N > 20.6 µM
COc1cccc(-c2nc(N3CC(C)CC(C)C3)c3ccccc3n2)c1O (stereo not given) > 20.6 µM
CC(C)COc1ccc(C(=O)OCCN2CCOCC2)c(O)c1 > 20.6 µM
O=S(=O)(c1ccc(Cl)cc1)N1CCC(N2CCCCCC2)CC1 > 20.6 µM
C=CCSc1nnc2n(-c3ccccc3OC)c(=O)c3c4c(sc3n12)CCC4 > 20.6 µM
Cc1ccc(N2C(=O)CC(N(O)C3CC(=O)N(c4ccc(C)cc4)C3=O)C2=O)cc1 (stereo not given) > 20.6 µM
Oc1ccc(Br)cc1-c1cc(-c2ccccc2F)[nH]n1 > 20.6 µM
CC1CN(C2CCN(C(=O)c3ccccc3)CC2)CC(C)O1 (stereo not given) > 20.6 µM
CCC(CC)c1nc2cc(OC)c(OC)cc2c(=O)o1 > 20.6 µM
CCCOc1ccc(Cc2nn[nH]n2)cc1 > 20.6 µM
COC(=O)c1sc2nc(N3CCCCC3)c3c(c2c1N)CC(C)(C)N(C)C3 > 20.6 µM
N#CC(C(=O)NC1CCCCC1)c1nc2ccccc2nc1N1CCN(c2ccccc2F)CC1 (stereo not given) > 20.6 µM
CCC1CCCCN1c1nc(-c2cccc(OC)c2O)nc2ccccc12 (stereo not given) > 20.6 µM
CNC(=O)Nc1cccc(NC(=O)NC)n1 > 20.6 µM
C=CCOC(=O)C(C#N)c1nc2ccccc2nc1N1CCC(C(=O)OCC)CC1 (stereo not given) > 20.6 µM
O=c1[nH]c(CN2CCCCC2)nc2c1C1(CCCC1)Cc1ccccc1-2 > 20.6 µM
CSc1nc2[nH]c3c(c2c2nnnn12)CCCC3 > 20.6 µM
COc1ccc(C(=O)Nc2cccnc2)cc1C(=O)Nc1cccnc1 > 20.6 µM
O=c1cc(-c2ccco2)nc(-c2cccs2)o1 > 20.6 µM
COCCCNc1nc(-c2ccncc2)nc2ccccc12 > 20.6 µM
c1ccc2c(NCC3CCCO3)nc(-c3ccncc3)nc2c1 (stereo not given) > 20.6 µM
COCCCNC(=O)c1c(N)n(/N=C/c2ccccn2)c2nc3ccccc3nc12 > 20.6 µM
CC(C)OC(=O)c1nn2c(C(F)(F)F)cc(-c3ccc(Br)o3)nc2c1Br > 20.6 µM
COc1cccc(-c2nc(NCCN3CCOCC3)c3ccccc3n2)c1O > 20.6 µM
C=CCNc1nc(N2CCCCC2)c(C#N)c2c1CN(Cc1ccccc1)CC2 > 20.6 µM
Cc1ccsc1C1NC(=O)c2c(sc3c2CCCC3)N1 (stereo not given) > 20.6 µM
Cc1cccn2c(=O)c3cc(C(N)=S)c(=N)n(CCCOC(C)C)c3nc12 > 20.6 µM
Cc1nc(NS(=O)(=O)c2ccccc2)sc1NC(=O)OC(C)C > 20.6 µM
CCCc1nc(N2CCOCC2)c(C#N)c2c1CCCC2 > 20.6 µM
CC(=O)Nc1ccc(Oc2ccc3nc(C)[nH]c3c2)cc1 > 20.6 µM
CCCCCCn1cc(C(=O)O)c(=O)c2ccccc21 > 20.6 µM
Clc1ccc2[nH]c3c(NCCN4CCOCC4)ncnc3c2c1 > 20.6 µM
CCOC(=O)C(C)Sc1nc(-c2cccs2)ccc1C#N (stereo not given) > 20.6 µM
